IL1B secr inh – inhibitors of inflammasome signaling (IL-1 beta secretion). THP-1 LPS/ATP IL-1B secretion, AlphaLISA, 16 h; stronger effect = lower value. activity change, % at 57.5 µM. 360,000 compounds, 4.7% hits. AID 743279; in the data active = activity change below about -50%; inconclusive = mostly about -30% to -49%
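Secreted IL-1B measured by AlphaLISA bead assay after 16 h compound exposure of THP-1 cells; compounds (final up to 57.5 uM) added 1 h before LPS (250 ng/mL) and ATP (1.25 mM) stimulation; lower signal means less secretion.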
TDP1 cell CPT – growth inhibition of DT40 Tdp1-/-;hTDP1 cells with camptothecin (screen for TDP1 inhibitors); chicken DT40 Tdp1-/-;hTDP1 cells + 20 nM CPT, ATP luminescence, 48 h; 420,000 compounds, 12% hits; Potency, µM (doses to about 46.2 µM), for inactives: top-dose activity change, negative = growth inhibition, usual class: inhibitors; also: potency is read from the fitted curve at half-maximal effect; nearly all actives have a fitted effect of over 55% in size
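Cell growth measured by CellTiter-Glo luminescence after a minimum 48 h, 37 C compound exposure with 20 nM CPT in Tdp1-knockout DT40 cells stably expressing hTDP1, seeded 400/well; qHTS titration format.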
HT1080-NT tox – kills 2HG-producing HT-1080-NT fibrosarcoma cells | HT-1080-NT fibrosarcoma viability, CellTiter-Glo ATP luminescence, 48 h | Potency, µM (highest dose often 46.1 µM), for inactives: at the top dose activity, negative = less viability, actives largely listed as cytotoxic | 360,000 compounds, 1.6% hits | AID 686970;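 also: NT is the 2HG producing partner of a matched IDH1 knockdown line; potency is read from the fitted curve at half-maximal effect; 0% = DMSO-treated cells and -100% = media-only wells without cells; nearly all actives have a fitted effect of over 55% in size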
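Toxicity toward the 2HG-producing NT line was scored as %Activity, normalised to DMSO and no-cell wells, from CellTiter-Glo luminescence after 48 hours' treatment.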
DT40 TDP1 no CPT – qHTS for Inhibitors of human tyrosyl-DNA phosphodiesterase 1 (TDP1): qHTS in cells in absence of CPT; 420,000 compounds, 15% hits; Potency, µM (series often up to 46.2 µM), for the others: at the top dose activity change, negative = growth inhibition, usual class: inhibitors; AID 686978, 2013; DT40 Tdp1-/- hTDP1 cells, no CPT, ATP luminescence, 48 h; also: potency is read from the fitted curve at half-maximal effect; nearly all actives have a fitted effect of over 55% in size
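Stably hTDP1-transfected Tdp1-null chicken DT40 cells were treated with library compounds minus camptothecin and grown for at least 48 hr at 37 °C, after which cellular ATP was quantified by luminescence.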
HT1080 IDH1KD tx – HT-1080 IDH1 knockdown cell toxicity (counter line). HT-1080 IDH1 knockdown viability, ATP luminescence, 48 h. Potency, µM (top dose mostly 46.1 µM), for inactives: at the highest dose activity, negative = toxicity, actives largely listed as cytotoxic. 360,000 compounds, 2% hits. AID 686971;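 also: potency is read from the fitted curve at half-maximal effect; 0% = DMSO wells and -100% = cell-free medium wells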
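IDH1KD HT-1080 cells, 750/well, RPMI + 5% FBS; compound pinned after 2 h settling; 48 h, 37 °C; CellTiter-Glo luminescence; % activity normalised to DMSO and no-cell wells; curves fitted, classed by r2 and efficacy.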
Starred values were filed as active, the others as inactive; i = inactive; u = inconclusive; x = no result given; [ ] = another dose, or the depositor's remark. Rows were chosen to be rich in hits. Some 19% of all compounds tested hit in one or more screens of this group. Unless noted, calls follow the shape of the dose curve; as a rule, active = well fitted curve in the direction sought with a large enough effect; inconclusive = small, poorly fitted or top-dose-only effect, or another doubt; inactive = no such curve, though single readings can be large; an effect the other way counts as inactive or inconclusive. Unless noted, % is scaled to controls: 0 for no effect and ±100 for the full control effect.

SMILES	IL1B secr inh	TDP1 cell CPT	HT1080-NT tox	DT40 TDP1 no CPT	HT1080 IDH1KD tx
O=C(Nc1ccc2c(c1)N(S(=O)(=O)c1cccs1)CCC2)c1c(F)cccc1F	-8	u	5%	16µM*	3%
CCc1ccc(NC(=O)C2CCN(S(=O)(=O)c3c(C)noc3/C=C/c3cccs3)CC2)cc1	x	u	x	18µM*	x
O=C(N=C1SC2CS(=O)(=O)CC2N1c1cccc(Cl)c1Cl)C1CC1 (stereo unspecified)	50	-1%	1%	-3%	-2%
COc1ccc(S(=O)(=O)N(Cc2ccccc2)c2ccccc2C(=O)O)cc1	22	1%	-9%	0%	0%
COc1ccc(S(=O)(=O)N2CCN(C(=O)C3CC3)CC2)cc1	-8	0%	8%	-6%	10%
O=C(CCN1CCOCC1)N1c2ccccc2Sc2ccc(Cl)cc21	-3	u	-5%	u	0%
Cc1oc(-c2ccc(Cl)cc2)nc1CS(=O)CC(=O)NCCCN1CCN(Cc2ccccc2)CC1 (stereo unspecified)	-80*	15µM*	u	u	u
CC(C)n1nnnc1C1c2ccccc2C(=O)N1Cc1ccc(F)cc1 (stereo unspecified)	2	-10%	1%	u	6%
Cc1csc(=O)n1CCC(=O)OCC(=O)Nc1cc([N+](=O)[O-])ccc1Cl	5	-8%	-7%	-13%	-5%
c1cc2c(cc1-c1csc(NNC3=NCCCCC3)n1)OCCO2	-102*	3.3µM*	-27%	4.6µM*	-14%
COc1ccc(S(=O)(=O)CC2(O)CCN(C(=O)CC(C)C)CC2)cc1	-5	3%	1%	7%	11%
CCOC(=O)/C(C#N)=C/c1cc2cc(C)c(C)cc2nc1Cl	-24	u	-11%	u	1%
COc1ccc(NC(=O)C2CCOC(C)(C)C2)cc1 (stereo unspecified)	x	4%	8%	-2%	7%
CC(C)Oc1ccc(F)cc1-c1cc(C(=O)NCc2cccs2)[nH]n1	u	u	16%	u	11%
O=[N+]([O-])c1cccc(-c2nc3ccc([N+](=O)[O-])cc3[nH]2)c1	-16	10µM*	5%	21µM*	5%
C#CCOCCOCCOCCNc1nc(N2CCN(C(=O)CCCCCCCCCCNC(=O)[C@@H](CCSC)n3cc(CCO)nn3)CC2)nc(N2CCN(C(=O)CCCCCCCCCCNC(=O)[C@H](CCSC)n3cc(CCO)nn3)CC2)n1	u	6.5µM*	-20%	u	-1%
Clc1ccc(-c2nnc(N3CCOCC3)o2)cc1	35	3%	0%	7%	11%
Cc1cc(Cl)ccc1NC(=O)c1cccc(NC(=O)N2CCSc3ncccc32)c1	x	u	x	16µM*	x
CCc1nn2c(=O)cc(COC(=O)c3ccc(NC(=O)C4CCCCC4)cc3)nc2s1	x	u	x	18µM*	x
CCOC(=O)/C(=C\c1ccccc1)NC(=O)c1ccccc1	-10	10%	1%	-10%	6%
CCOC(=O)/C(C#N)=C/c1cc2ccc(C)cc2nc1Cl	24	4.1µM*	0%	2.9µM*	-2%
Cc1nnc(-c2cccc(Br)c2)c2cn(-c3ccccc3Cl)nc12	u	23µM*	4%	u	-1%
COC(=O)C1CCCCN1C(=O)CCc1nnc(CCc2c[nH]c3ccccc23)o1 (stereo unspecified)	-5	u	10%	-30%	2%
Cc1ccc2c(c1)CN(CCC(=O)NCc1cc(C)n(C)n1)CC(C)O2 (stereo unspecified)	x	24%[9.04 µM]	x	-12%	x
CCOC(=O)C1(C)CCN1C(=O)c1ccc(C(F)(F)F)cc1 (stereo unspecified)	8	-15%	15%	-26%	27%
SMILES	IL1B secr inh	TDP1 cell CPT	HT1080-NT tox	DT40 TDP1 no CPT	HT1080 IDH1KD tx
COc1cc(NC(=O)C2=C(N3CCOCC3)/C(=C\c3ccc(N(C)C)cc3)CCC2)cc(OC)c1OC	0	7.3µM*	u	2.9µM*	29µM*
CCOC(=O)c1cnc(-n2nc(C)cc2C)nc1NC1CCCCC1	-100*	4.6µM*	u	5.2µM*	-15%
CCOC(=O)c1ccc(NC(=O)c2ccc(C)c(S(=O)(=O)N3CCOCC3)c2)cc1	-14	u	u	23µM*	u
COc1cc(OC)cc(C(=O)NC(C(=O)N2CCc3ccccc3C2)C(C)C)c1 (stereo unspecified)	31	21µM*	u	u	u
Cc1cccc(N(C)c2ncnc3onc(-c4ccc(F)cc4)c23)c1C	40	u	u	16µM*	u
COc1ccc(CNC(=O)C(c2ccccc2F)N(C(=O)c2csnn2)C2CC2)cc1 (stereo unspecified)	-7	21µM*	0%	u	20%
COc1ccc2[nH]c3c(c2c1)CCN1C(=O)C(CC(=O)NC(C)(C)C)C[C@H](C(=O)N2CCCCC2)[C@@]31C (stereo partly specified)	-5	-22%	12%	-28%	11%
Cc1cc(C)nc(NS(=O)(=O)c2ccc(NC(=O)CN3C(=O)C4CC=CCC4C3=O)cc2)n1 (stereo unspecified)	0	5%	8%	-11%	7%
c1ccc(C(c2ccccc2)N2CCN(c3nc4ccccc4n4cnnc34)CC2)cc1	36	u	0%	3.7µM*	-3%
CC1Cc2cc(S(=O)(=O)NCc3ccccc3)ccc2N1C(=O)C1CCC1 (stereo unspecified)	1	21µM*	-4%	7.3µM*	0%
CC(=O)[C@H]1CC[C@H]2[C@@H]3CCC4=CC(=O)CC[C@]4(C)[C@H]3[C@H](O)C[C@]12C	-7	u	33%	16µM*	9%
CNC(=O)c1ccccc1-c1cn(C)c2ccccc2c1=O	-10	-6%	18%	0%	23%
N/C(=N\OC(=O)Cc1ccc(Cl)cc1)c1ccncc1	6	12%	0%	-4%	-1%
CCCCNC(=O)CSc1nc2cc3c(cc2c(=O)n1CCCCCC(=O)NCc1ccc(OC)cc1)OCO3	x	2%	x	-6%	x
O=C(CSc1nnc(-c2ccc(Cl)cc2)o1)Nc1ccc(F)cc1	x	-11%	x	4%	x
CCn1ncc(Br)c1C(=O)Nc1ccn(C23CC4CC(CC(C4)C2)C3)n1	39	21µM*	-16%	13µM*	-20%
CCOC(=O)Cn1nnc(-c2ccc(S(C)(=O)=O)cc2)n1	-60*	4%	17%	-1%	2%
O=[N+]([O-])c1ccc(NC2CCCC2)cc1	-5	-27%	7%	-14%	8%
COc1ccc([C@H]2CC(=O)C=C(c3ccc(F)cc3OCc3ccccc3)C2)cc1	-15	u	0%	u	2%
CC(=O)Nc1ccc(NC(=O)CSc2ccc(-c3sc(C)nc3C)nn2)cc1	i	-22%	0%	u	15%
Cc1nc2ccc(C(=O)N3c4ccccc4CC3C)cc2s1 (stereo unspecified)	32	23µM*	u	u	18µM*
Cc1csc2nc(-c3cccc(NC(=O)c4ccc(S(N)(=O)=O)cc4)c3)cn12	x	u	x	16µM*	x

Screens (PubChem)
